Bioassay records deposited in PubChem by several laboratories.
This is a sample that favours compounds with a hit; in the whole collection about 9.1% have one here.
mHtt clearance – mutant huntingtin protein clearance; HeLa Exon1htt(103Q)mCFP, aggregate imaging; zero = plate's median compound well; inhibition, % at 1.5 µM; 47,000 tested, 0.42% active; AID 853;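 active = inhibition of aggregate fluorescence above about 70%, also judged a hit by eye on the cell image, limit read from the data, passing the limit was not always enough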;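 note: cells exposed to compound for three days before fixation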
M1 agonist – agonists of M1 muscarinic receptor; CHO-M1 cells, Fluo-4 calcium fluorescence, agonist mode; active compounds read high; B-score at 10 µM; 64,000 tested, 3% active; AID 626;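 active = fluorescence rise, raw or as B-score row- and column-corrected plate score, outside the 99.7% band of its plate's samples, either direction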
D1 allo mod – D1 dopamine receptor (human) allosteric modulation; P21728; HEK293 D1, CRE-luciferase, dopamine EC30 potentiation; actives deviate in either direction; B-score at 10 µM; 58,000 tested, 5.9% active;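 active = luminescence count or its row- and column-corrected plate score outside the 99.7% band of the plate's sample wells, on either side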
M1 antagonist – blocks the rat M1 muscarinic receptor response to acetylcholine. P08482. CHO-M1 cells, Fluo-4 calcium, ACh EC80 antagonist mode; active compounds read low. B-score at 10 µM. 64,000 tested, 3.4% active. AID 628;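 active = calcium fluorescence response, raw or row-and-column corrected B-score, differing from the plate sample mean either way at a set confidence level, mostly lower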
Target sequence (P08482 whole entry, looked up): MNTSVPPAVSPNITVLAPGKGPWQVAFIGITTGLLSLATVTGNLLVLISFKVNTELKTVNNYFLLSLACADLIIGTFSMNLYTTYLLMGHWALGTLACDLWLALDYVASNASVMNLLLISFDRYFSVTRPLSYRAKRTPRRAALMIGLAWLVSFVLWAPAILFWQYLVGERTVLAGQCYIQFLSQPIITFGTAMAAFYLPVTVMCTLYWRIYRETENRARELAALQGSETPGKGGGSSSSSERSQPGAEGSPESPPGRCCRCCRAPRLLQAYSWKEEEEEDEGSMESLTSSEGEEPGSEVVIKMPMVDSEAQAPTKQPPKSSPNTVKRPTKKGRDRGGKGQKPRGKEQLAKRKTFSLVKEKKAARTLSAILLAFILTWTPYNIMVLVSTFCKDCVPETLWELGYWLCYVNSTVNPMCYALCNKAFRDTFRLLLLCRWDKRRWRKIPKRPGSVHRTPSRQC
A number is an active result.

What do the screens show for `CC(C)c1nc(SCc2c(F)cccc2Cl)c2c(=O)n(C)c(=O)n(C)c2n1`?
mHtt clearance: inactive; M1 agonist: inactive; D1 allo mod: -3.7; M1 antagonist: inactive

What do the screens show for `O=c1c(-c2ccc(Cl)cc2)[n+]([O-])c2ccccc2n1O`?
mHtt clearance: inactive; M1 agonist: 28; M1 antagonist: inactive

What do the screens show for `O=S1(=O)C=C(Sc2nc3ccccc3s2)c2ccccc21`?
M1 agonist: inactive; D1 allo mod: -3.7; M1 antagonist: inactive

Results for COC(=O)c1ccccc1NC(=O)Cn1cc(Br)cn1 ?
mHtt clearance: inactive; M1 agonist: inactive; D1 allo mod: inactive; M1 antagonist: inactive

How did CC1=C(CC/C(C)=N/NC(N)=S)C(C)(C)CCC1 do in these assays?
mHtt clearance: inactive

What do the screens show for `Cc1ccc(C(=O)CN2CCC(NC(=O)C3CCCCC3)CC2)cc1`?
M1 agonist: inactive; D1 allo mod: inactive; M1 antagonist: inactive

Results for Cc1ccc(NC(=O)c2ccccc2F)nc1 ?
mHtt clearance: inactive; M1 agonist: inactive; D1 allo mod: -3; M1 antagonist: inactive

Results for CC(C)Nc1ncnc2c1cnn2-c1ccc(Cl)cc1 ?
M1 agonist: inactive; D1 allo mod: -6.1; M1 antagonist: inactive

Results for CCOCCCn1c(=NC(C)=O)c(C(=O)OCC)cc2c(=O)n3ccccc3nc21 ?
mHtt clearance: inactive; M1 agonist: inactive; D1 allo mod: inactive; M1 antagonist: inactive

Results for COc1ccc(Nc2ncc3c(n2)CC(c2ccccc2)CC3=O)cc1 (configuration not stated) ?
M1 agonist: inactive; D1 allo mod: 9.8; M1 antagonist: inactive

Results for CCC1CCCCN1CC(=O)Nc1cc(C)nn1-c1nc(C)cc(C)n1 (configuration not stated) ?
M1 agonist: inactive; D1 allo mod: inactive; M1 antagonist: inactive

How did CN(C)C(=O)Cn1c(SCC(=O)NC2CCCCC2)nc2ccccc21 do in these assays?
M1 agonist: inactive; D1 allo mod: inactive; M1 antagonist: inactive

How did O=C1CNCc2[nH]c3ccccc3c2N1c1ccccc1 do in these assays?
M1 agonist: inactive; D1 allo mod: inactive; M1 antagonist: inactive

Results for C/C(Sc1nnc(Cc2ccccc2)o1)=C(/O)c1ccccc1 ?
mHtt clearance: inactive; M1 agonist: inactive; D1 allo mod: inactive; M1 antagonist: inactive

Results for COc1ccc(C2CC(c3ccc(Cl)cc3Cl)n3nc(N)nc3N2)cc1 (configuration not stated) ?
mHtt clearance: inconclusive; M1 agonist: inactive; D1 allo mod: inactive; M1 antagonist: inactive

How did O=C(CSc1nnc(-c2cccs2)n1CC1CCCO1)c1cc2ccccc2o1 (configuration not stated) do in these assays?
mHtt clearance: inactive; M1 agonist: inactive; M1 antagonist: inactive

What do the screens show for `COc1ccc(-n2nnc3c(=O)n(CC(=O)N4CCCc5ccccc54)cnc32)cc1`?
M1 agonist: inactive; M1 antagonist: inactive

Results for COCCNC(=O)c1ccccc1NC(=O)COc1ccccc1 ?
M1 agonist: inactive; D1 allo mod: inactive; M1 antagonist: 2.1

Results for O=C(NCCN1CCN(c2ccccc2F)CC1)C1CCCN(S(=O)(=O)c2cnc[nH]2)C1 (configuration not stated) ?
mHtt clearance: inactive; M1 agonist: inactive; D1 allo mod: -3.2; M1 antagonist: inactive

How did Clc1ccc(-n2nnnc2Sc2ncnc3sccc23)cc1 do in these assays?
mHtt clearance: inactive; M1 agonist: inactive; D1 allo mod: -2.9; M1 antagonist: inactive

What do the screens show for `COc1ccc(C2=NO[C@@H]3C(=O)N(c4cccc(C)c4C)C(=O)[C@H]23)cc1OC`?
M1 agonist: inactive; D1 allo mod: inactive; M1 antagonist: 0.91

Results for O=S(=O)(NCc1cn2ccsc2n1)c1ccc2c(c1)OCCO2 ?
mHtt clearance: inactive; M1 agonist: inactive; D1 allo mod: inactive; M1 antagonist: inactive

Results for N#CC(C(=O)NC1CCCCC1)c1nc2ccccc2nc1N1CCCCC1 (configuration not stated) ?
M1 agonist: 49; D1 allo mod: inactive; M1 antagonist: inactive

What do the screens show for `N#CC(C(=O)NC1CC1)c1nc2ccccc2nc1N1CCCC1` (configuration not stated)?
M1 agonist: inactive; M1 antagonist: inactive

How did Nc1ccc(C(=O)Nc2nc3ccccc3s2)cc1 do in these assays?
M1 agonist: inactive; D1 allo mod: -6.6; M1 antagonist: inactive

What do the screens show for `O=C(O)c1cc2ccc3ccccc3c2oc1=O`?
mHtt clearance: inactive

Results for COCCCNC(=O)c1ccccc1NS(=O)(=O)c1ccc(C)cc1 ?
mHtt clearance: inactive; M1 agonist: inactive; D1 allo mod: inactive; M1 antagonist: inactive

Results for O=C(/C=C\Nc1cccc(F)c1)c1ccc2c(c1)OCO2 ?
mHtt clearance: 84; M1 agonist: inactive; D1 allo mod: -6.9; M1 antagonist: inactive

How did COCCNC(=O)CSc1nc2cc(OC)c(OC)cc2c(=O)n1Cc1ccc(OC)cc1 do in these assays?
M1 agonist: inactive; D1 allo mod: inactive; M1 antagonist: inactive

Results for COc1ccc(C2=CC(c3sccc3C)n3nnnc3N2)cc1 (configuration not stated) ?
M1 agonist: inactive; D1 allo mod: inactive; M1 antagonist: inactive

How did COc1ccccc1C(=O)NCCN1CCN(C(=O)c2ccccc2OC)CC1 do in these assays?
mHtt clearance: inactive; M1 agonist: inactive; D1 allo mod: inactive; M1 antagonist: inactive

Results for CCn1nc(NC(=O)c2ccncc2)c2cc3cccc(C)c3nc21 ?
mHtt clearance: inactive; M1 agonist: inactive; D1 allo mod: inactive; M1 antagonist: inactive

How did CCC1(COC(NC(=O)c2cccnc2)(C(F)(F)F)C(F)(F)F)COC1 do in these assays?
M1 agonist: inactive; D1 allo mod: -7; M1 antagonist: inactive

How did COc1ccc(/C=N\n2nnc3ccccc32)cc1 do in these assays?
M1 agonist: inactive; D1 allo mod: -3.9; M1 antagonist: inactive

How did Cc1cc(C)cc(Nc2ncc3c(n2)CCCC3=O)c1 do in these assays?
mHtt clearance: inactive; M1 agonist: inactive; D1 allo mod: -5; M1 antagonist: inactive

Results for COc1ccccc1NC(=O)COc1ccc(CO)cc1Cl ?
mHtt clearance: inactive; M1 agonist: inactive; D1 allo mod: inactive; M1 antagonist: inactive

What do the screens show for `O=C1Nc2cc(Cl)cnc2N2CCCC12` (configuration not stated)?
M1 agonist: 13; D1 allo mod: inactive; M1 antagonist: inactive

Results for Cc1ccc(S(=O)(=O)c2cc3c(=O)n4cc(C)ccc4nc3n(CC3CCCO3)c2=N)cc1 (configuration not stated) ?
M1 agonist: inactive; D1 allo mod: inactive; M1 antagonist: inactive

What do the screens show for `COc1ccc2nc(C)c3c(c2c1)OC(C)C3` (configuration not stated)?
mHtt clearance: inactive; M1 agonist: inactive; D1 allo mod: inactive; M1 antagonist: inactive

Results for Nc1c(C(=O)NCCN2CCOCC2)c2nc3ccccc3nc2n1-c1ccc2c(c1)OCO2 ?
M1 agonist: inactive; D1 allo mod: inactive; M1 antagonist: inactive

What do the screens show for `CCCCC(=O)C1=C(N2CCCC2)CC(C)(C)CC1=O`?
mHtt clearance: 72

Results for CS(=O)(=O)N(CC(=O)NC1CCCCCC1)Cc1ccc(Cl)cc1 ?
mHtt clearance: inactive

How did c1ccc(CNn2c(N3CCOCC3)nc3ccccc32)cc1 do in these assays?
M1 agonist: inactive; D1 allo mod: -3.3; M1 antagonist: inactive

How did Nc1ncnc2c1ncn2C1CCC(CO)C(O)C1 (configuration not stated) do in these assays?
mHtt clearance: inactive; M1 agonist: inactive; D1 allo mod: inactive; M1 antagonist: inactive

What do the screens show for `Cc1ccc(S(=O)(=O)Cc2ccc(C(=O)NCCCN3CCCC3=O)o2)cc1`?
mHtt clearance: inactive; M1 agonist: inactive; D1 allo mod: -3.3; M1 antagonist: inactive

How did Nc1ncnc2c1ncn2[C@@H]1O[C@H](CO)[C@@H](O)[C@H]1O do in these assays?
M1 agonist: 13; D1 allo mod: inactive; M1 antagonist: inactive

How did COc1cc2c(cc1NC(=O)C(c1ccccc1)c1ccccc1)CCCC2 do in these assays?
mHtt clearance: inactive
